Laboratory results taken from PubChem BioAssay AID1497 (Sanford-Burnham Center for Chemical Genomics, 2009).
About 500 (0.54%) of roughly 93,000 compounds were called active. The sample as a whole holds a higher share of actives than the screen did. Unmarked numbers belong to inactive results.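 Rule for the calls: active = primary inhibition of 50% or more at 10 µM, then 40% or more on retest; inactive = the rest.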

Target: Integrin beta-2 (Homo sapiens) + Integrin alpha-M (Homo sapiens) (UniProt P05107+P11215)
Assay: antagonists of integrin CD11b/CD18-fibrinogen binding – K562 cells, luminescence, primary screen (AID 1497)
Conditions: K562 CD11b/CD18 adhesion to fibrinogen, ATPlite luminescence; at 10 µM; stronger effect = higher value; Mn2+ added to activate the integrin

Chain of Integrin beta-2 (Homo sapiens) + Integrin alpha-M (Homo sapiens) (P05107 whole entry, looked up, other chains not shown): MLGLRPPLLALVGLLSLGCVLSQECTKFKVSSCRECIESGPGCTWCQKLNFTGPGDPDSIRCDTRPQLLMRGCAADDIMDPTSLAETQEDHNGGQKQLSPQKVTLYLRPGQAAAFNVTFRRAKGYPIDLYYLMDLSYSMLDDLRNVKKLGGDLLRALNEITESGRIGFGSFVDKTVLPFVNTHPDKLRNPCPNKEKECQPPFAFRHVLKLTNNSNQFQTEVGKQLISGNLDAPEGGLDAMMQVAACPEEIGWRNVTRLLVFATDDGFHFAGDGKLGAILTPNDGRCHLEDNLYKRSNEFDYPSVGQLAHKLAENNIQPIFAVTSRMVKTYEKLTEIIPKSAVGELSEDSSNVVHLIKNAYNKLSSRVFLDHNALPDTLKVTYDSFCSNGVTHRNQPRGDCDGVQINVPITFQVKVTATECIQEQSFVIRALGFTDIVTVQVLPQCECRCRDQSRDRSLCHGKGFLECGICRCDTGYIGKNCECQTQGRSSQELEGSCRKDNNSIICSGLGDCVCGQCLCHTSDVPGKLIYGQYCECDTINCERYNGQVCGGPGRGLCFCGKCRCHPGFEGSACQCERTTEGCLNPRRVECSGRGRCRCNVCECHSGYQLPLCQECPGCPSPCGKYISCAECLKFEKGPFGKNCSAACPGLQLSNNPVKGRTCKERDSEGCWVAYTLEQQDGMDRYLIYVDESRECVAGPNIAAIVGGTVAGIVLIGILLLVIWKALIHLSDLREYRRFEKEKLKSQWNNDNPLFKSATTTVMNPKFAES

Going from `COc1ccc(NS(=O)(=O)c2ccc(NC(=S)NC(=O)/C=C/c3ccc(C)cc3)cc2)nn1` to `O=S(=O)(Nc1ccc(Oc2ncccn2)c(Cl)c1)c1ccc(F)cc1`, the inhibition falls from -15% to -21.1%.

Compared with `CCCCn1c(=O)c(CCC(=O)OCC(=O)Nc2ccc(C)c(Cl)c2)nc2ccccc21`, `CCn1c2ccccc2c2cc(NC(=O)COC(=O)c3ccccc3Br)ccc21` is lower in inhibition: 6.4% for the first, 2.2% for the second.

Compared with `OCC(CO)(CO)NCc1ccc(-c2ccccc2)cc1`, `O=C(Cc1coc2ccc3ccccc3c12)NCc1cccs1` is lower in inhibition: 3.8% for the first, -3.3% for the second.

First: Cc1ccc(S(=O)(=O)Nc2nc3ccccc3nc2N2CCc3ccccc3C2)cc1
Second: Cc1ccc(-c2nn(-c3ccccc3)cc2C(=O)Nc2cccc(S(=O)(=O)N3CCOCC3)c2)cc1
The inhibition of the first is higher: 71.6% for the first, -5.6% for the second.

First: Cc1cc(N2CCN(S(=O)(=O)c3ccc(C)c(C)c3)CC2)c2ccccc2n1
Second: CN1CCN(c2ccc(S(=O)(=O)Nc3ccccc3)cc2[N+](=O)[O-])CC1
The inhibition of the first is higher: 41.1% for the first, 31% for the second.

First: Cc1cc(SCC(=O)NCCN2C(=O)CSC2=O)nc2ccccc12
Second: O=C(NCCN1CCOCC1)c1cc(Sc2cccc(Cl)c2)nc2ccccc12
The inhibition of the first is higher: 13% for the first, 4.4% for the second.

First: Cc1c(Cl)cccc1NC(=O)CC1SC(=NCC2CCCO2)NC1=O (stereo unspecified)
Second: Cc1ccccc1NC(=O)CSC1=NCCN1
The inhibition of the first is higher: 12.8% for the first, -19.9% for the second.

Compared with `CC(Sc1nc2cc(Cl)ccc2s1)C(=O)Nc1ccc2c(c1)OCO2` (stereo unspecified), `COc1ccc(OC)c(/C=C/C(=O)OCC(=O)Nc2ccc3c(c2)OCCO3)c1` is lower in inhibition: 82.9% for the first, 24.4% for the second.

Compared with `Cc1ccc(-c2cc(N)on2)cc1`, `COc1cccc(-c2nc3cc(C)ccc3o2)c1` is higher in inhibition: -5.1% for the first, 21% for the second.

First: CC(=O)N1CCN(C(=O)c2cccc(S(=O)(=O)Nc3ccc(C)cc3)c2)CC1
Second: COC(=O)c1ccc(C(=O)OC)c(NC(=S)N2CCN(c3cc(Cl)ccc3C)CC2)c1
The inhibition of the first is lower: -4.1% for the first, 5.6% for the second.

First: O=C1NC(c2ccc(-c3ccccc3[N+](=O)[O-])o2)C(C(=O)c2ccc(Cl)cc2)C(O)(C(F)(F)F)N1 (stereo unspecified)
Second: COc1ccc([N+](=O)[O-])cc1NC(=O)c1ccc(N(Cc2ccccc2C)S(C)(=O)=O)cc1
The inhibition of the first is higher: 13.3% for the first, 4% for the second.

Going from `CC(C)[C@H](NC(=O)c1ccc(F)cc1)C(=O)OCC(=O)NC(=O)c1cccn1C` to `CC(C)CNC(=O)COC(=O)c1ccccc1OCC(=O)Nc1ccc(Br)cc1`, the inhibition rises from -23.1% to 7.6%.

Going from `COC(=O)N/N=C/c1ccc(-c2ccc(Cl)c(Cl)c2)o1` to `COc1ccc(Cl)cc1NC(=O)CNc1ccccc1F`, the inhibition falls from 9.8% to 0.4%.

First: CC(=O)N1C(C)c2ccccc2C(C)(C)CC12CCCCC2 (stereo unspecified)
Second: COc1ccccc1CN(C)C(=O)C1(c2ccc(Cl)cc2)CC1
The inhibition of the first is lower: -35.8% for the first, 11.8% for the second.

Going from `COC(=O)c1ccc(NC(=O)CSc2nncc3ccc(OC)c(OC)c23)cc1` to `Cc1ccc(NC(=O)NC(=O)CSc2nnc(-c3ccc(OC(F)F)cc3)n2N)c(C)c1`, the inhibition rises from -5.7% to 2.1%.

Compared with `CCC(C(=O)OCC(=O)Nc1c(Cl)cc(Cl)cc1Cl)c1ccccc1` (stereo unspecified), `Cc1ccc(-c2nc(C)sc2CC(=O)OCC(=O)Nc2c(F)cccc2F)cc1` is higher in inhibition: 14.9% for the first, 16.1% for the second.

First: Cc1cc(C)c(NC(=S)N2CCCC2C(=O)O)c(C)c1 (stereo unspecified)
Second: Cc1ccc(C)c(NC(=S)NCC(c2cccnc2)N2CCOCC2)c1 (stereo unspecified)
The inhibition of the first is higher: -8.3% for the first, -16.8% for the second.

Compared with `O=C(CSc1ccc(C(F)(F)F)cc1[N+](=O)[O-])NCCOc1ccccc1`, `O=C(Cn1cnc2ccccc21)N/N=C/c1ccco1` is higher in inhibition: -6% for the first, 10.1% for the second.

Compared with `COc1ccc(C2c3c(C)nn(-c4ccccc4)c3NC(=O)N2c2ccccc2)cc1` (stereo unspecified), `O=C(Nc1ccccc1)c1cccnc1Nc1ccccc1` is lower in inhibition: 2.6% for the first, -10.2% for the second.

First: Cc1csc(=Nc2ccccc2)n1CCO
Second: Cc1ccccc1C(CC(=O)c1cccs1)C(C#N)C#N (stereo unspecified)
The inhibition of the first is lower: -4.3% for the first, -1.8% for the second.

Compared with `OC(COCC1COc2ccccc2O1)CN1CCN(c2ccc(F)cc2)CC1` (stereo unspecified), `C/C(=N/NC(=O)C1COc2ccccc2O1)c1ccco1` (stereo unspecified) is higher in inhibition: -1.1% for the first, 4.4% for the second.

Compared with `CCC(=O)NC(Nc1nc2ccc(C)cc2s1)(C(=O)OC)C(F)(F)F` (stereo unspecified), `COC(=O)C(NC(=O)c1ccc(OC)cc1)(Nc1ncc(S(=O)(=O)c2ccc([N+](=O)[O-])cc2)s1)C(F)(F)F` (stereo unspecified) is higher in inhibition: -4.9% for the first, 47.7% for the second.

First: CN(Cc1cccs1)C(=O)Cc1c[nH]c2ccccc12
Second: Cc1ccc2[nH]cc(CCNC(=O)c3ccc([N+](=O)[O-])cc3)c2c1
The inhibition of the first is higher: -17.9% for the first, -25.6% for the second.

Compared with `Nc1nc(CC(=O)CSc2ccc(Cl)cc2)nc(Nc2ccc(F)cc2)n1`, `N#C/C(=C(/O)COC(=O)COc1ccc(Cl)cc1)c1nc2ccccc2[nH]1` is higher in inhibition: -3.1% for the first, 1.5% for the second.

Compared with `CCCOC(=O)c1c(NC(=O)c2cnn3c2NC(c2ccccc2)CC3C(F)(F)F)sc2c1CCCC2` (stereo unspecified), `CCOC(=O)c1c(NC(=O)C2CCN(S(=O)(=O)c3ccc(Cl)cc3)CC2)sc2c1CCCC2` is lower in inhibition: -9.3% for the first, -25.4% for the second.

First: CCCCCC(=O)Nc1ccc2oc(-c3ccncc3)nc2c1
Second: CCOC(=O)c1csc(NC(=O)Nc2cccc(OC)c2)n1
The inhibition of the first is lower: -1.9% for the first, -1.6% for the second.

First: Cc1ccc(S(=O)(=O)C2C(=O)NC3(C)CC2c2ccccc2O3)cc1 (stereo unspecified)
Second: Cc1cc[n+](-c2[nH]c(=O)sc2/C=N/NC(=O)c2ccccc2[O-])cc1C
The inhibition of the first is higher: 19.1% for the first, -4.4% for the second.

Compared with `CCOC(=O)c1cc2ccccc2nc1C`, `Cc1nc2ccccc2cc1O` is higher in inhibition: -6.1% for the first, 20.1% for the second.

Compared with `Cc1[nH]c2ccccc2c1/C=N/NC(=O)CNC(=O)c1ccc2c(c1)OCO2`, `CC1CCN(c2ccc(C(=O)NCc3ccc4c(c3)OCO4)cc2[N+](=O)[O-])CC1` is higher in inhibition: -16% for the first, 6.9% for the second.

First: CC(C)NC(=S)N1CCN(C(c2ccccc2)c2ccccc2)CC1
Second: CC(C)COP(=O)(c1ccc(N(C)C)cc1)C(Nc1ccccc1)c1cccnc1 (stereo unspecified)
The inhibition of the first is lower: -11.6% for the first, -5.3% for the second.

First: CCc1nnc(NC(=O)C2CC(=O)N(c3ccc4c(c3)OCCO4)C2)s1 (stereo unspecified)
Second: C=CCn1c(SCC(N)=O)nnc1-c1cc2c(s1)CCC(CC)C2 (stereo unspecified)
The inhibition of the first is lower: 12.3% for the first, 18.8% for the second.

Compared with `C/C(=C/C(=O)N1CCN(C)CC1)C(=O)O`, `Cc1cccc(NC(=O)c2ccccc2NC(=O)C(C)(C)C)n1` is higher in inhibition: -9.1% for the first, -2% for the second.

`CSCC[C@H](NC(=O)OC(C)(C)C)C(=O)N/N=C/c1cc2ccc(C)cc2nc1Cl` showed an inhibition of 23.4%.

With `Cc1ccc(S(=O)(=O)C(C#N)c2nc3ccccc3nc2N2CCCC2)cc1C` (stereo unspecified) the inhibition was 63.1% (active).
In the case of `Cc1ccc(S(=O)(=O)Nc2ccc3ncccc3c2)cc1`, the inhibition is reported as 75.1% (active).
In the case of `O=C(NC(Nc1nc2ccc([N+](=O)[O-])cc2s1)(C(F)(F)F)C(F)(F)F)c1ccccc1`, the inhibition is reported as 93.8% (active).
In the case of `CCc1ccc2oc(-c3ccc(N)cc3)nc2c1`, the inhibition is reported as 62.3% (active).
For `Cc1nc2ccccc2cc1OCc1ccc(F)cc1`, the inhibition was 98.8% (active).
`O=C(Nc1ccccc1)c1ccccc1NC(=O)C(F)(F)F` was tested, and the inhibition was 77.1% (active).
